# Experimental data published in PubChem BioAssay (Tox21).
# Inconclusive results are not listed. The source made the active and inactive calls. Calls come from the whole dose curve; as a rule, active = well fitted cell-killing curve with a large enough effect in the repeat runs; inconclusive = weak or mixed curves, or effect the other way; inactive = flat fitted curve, though single readings scatter.
# Assay: qHTS assay to identify small molecule agonists of the estrogen receptor beta (ER-beta) signaling pathway - cell viability counter screen (AID 1259380); note: nearly all actives have a fitted effect of over 30% in size
# Settings: ER-beta-bla HEK293T viability, CellTiter-Glo luminescence, 16 h; series mostly up to 92.4 µM; activity change, negative = cytotoxicity: at the top concentration
# Excerpt: National Center for Advancing Translational Sciences [NCATS]
# NIH Chemical Genomics Center [NCGC]
# U.S. Environmental Protection Agency [EPA]
# National Institutes of Environmental Health Sciences [NIEHS]
# National Toxicology Program [NTP]
# U.S. Food and Drug Administration [FDA]
# Estrogen receptor (ER), a nuclear hormone receptor, plays an important role in development, metabolic homeostasis and reproduction. Two subtypes of ER, ER-alpha and ER-beta, have similar expression patterns with some uniqueness in both types. Endocrine disrupting chemicals (EDCs) and their interactions with steroid hormone receptors like ER causes disruption of normal endocrine function. To identify the compounds that activate ER signaling, an ER beta-UAS-bla GripTite cell line (Life Technologies, Madison, WI, USA) containing a beta-lactamase reporter gene under the control of an UAS response element was used to screen Tox21 10K compound library. The cytotoxicity of the Tox21 compound library against the ER-beta-bla cell line was tested in parallel by measuring the cell viability using CellTiter-Glo assay in the same wells.
# Tox21 Assay Protocol Summary:
# ER-beta-UAS-bla HEK293T cells were dispensed at 2,000 cells/5 uL of assay medium containing 2% charcoal stripped FBS per well into black wall/clear-bottom 1536-well plates using a Multidrop Combi (ThermoFisher Scientific, Waltham, MA) dispenser. After the assay plates were incubated at a 37C and 5% CO2 for 6 hr, 23 nL of compounds dissolved in DMSO, positive controls or DMSO only was transferred to the assay plate by a Pintool station (Kalypsys, San Diego, CA). The plates were incubated at 37C and 5% CO2 for 16 hr. Then 1 uL of LiveBLAzerTM B/G FRET substrate was added using a BioRAPTR FRD (Flying Reagent Dispenser, Aurora Discovery, San Diego, CA) and then the plates were incubated at room temperature for 2 hours, and fluorescence intensity was measured by an Envision plate reader (PerkinElmer, Shelton, CT). For cell viability readout that measures cytotoxicity, 4 uL/well of CellTiter-Glo reagent was added into the assay plates using a FRD. After 30 min incubation at room temperature, the luminescence intensity in the plates was measured using a ViewLux (PerkinElmer) plate reader.
# % is set by controls: 0 for no effect and ±100 for the full control effect.
row,Structure (SMILES),"activity change, negative = cytotoxicity"
1,CC(=O)OC[C@H]1O[C@@H](OC(C)=O)[C@H](OC(C)=O)[C@@H]1OC(C)=O,2.78% [at 42.5 µM] (inactive)
2,CC(=O)OC(C)(C)Cc1ccccc1,-2.29% (inactive)
3,NC(Cc1c[nH]c2ccccc12)C(=O)O (stereo not given),-1.93% [at 42.5 µM] (inactive)
4,O=C(Oc1ccccc1C(=O)O)c1ccccc1O,-2.98% [at 42.5 µM] (inactive)
5,Cc1cccc(C(=O)O)c1[N+](=O)[O-],0.37% (inactive)
6,CC(C)CCCCCCOC(=O)C1CCCCC1C(=O)OCCCCCCC(C)C (stereo not given),-4.82% (inactive)
7,Nc1c(NC/C=C\COc2cc(CN3CCCCC3)ccn2)c(=O)c1=O,1.31% [at 19 µM] (inactive)
8,COc1cc2c3cc1Oc1cc(ccc1O)C[C@@H]1c4c(cc(OC)c(O)c4Oc4ccc(cc4)C[C@@H]3N(C)CC2)CC[N+]1(C)C,5.28% [at 42.5 µM] (inactive)
9,F[Si-2](F)(F)(F)(F)F,2.1% (inactive)
10,CNCc1ccccc1,3.38% [at 42.5 µM] (inactive)
11,CCCCCCCCCOCC1CO1 (stereo not given),0.381% (inactive)
12,CN(C)CCOCCN(C)CCO,3.78% (inactive)
13,O=C(O)c1ccccc1C(=O)Nc1ccc(S(=O)(=O)Nc2nccs2)cc1,1.91% [at 42.5 µM] (inactive)
14,Nc1ccc(C(=O)OCC(O)CO)cc1 (stereo not given),1.42% [at 42.5 µM] (inactive)
15,SCCSCCS,1.68% (inactive)
16,CN(C1CCCCC1)S(=O)(=O)c1ccccc1N,-15.6% (inactive)
17,O=C(c1ccc2c(c1)C(=O)OC2=O)c1ccc2c(c1)C(=O)OC2=O,5.57% (inactive)
18,CCCCCCCCCCCCC,-1.6% (inactive)
19,CN(C)CCCNCCC#N,1.8% (inactive)
20,CCCCCCCCC(=O)OCC,1.9% (inactive)

row,Structure (SMILES),"activity change, negative = cytotoxicity"
1,O=C(O)c1ccccc1C(=O)OCc1ccccc1,2.59% (inactive)
2,CC(C)CCC(=O)CCC(C)C,3.8% (inactive)
3,Nc1ccnc(=O)[nH]1,4.13% (inactive)
4,CC(=O)OCC(=O)[C@@]1(O)[C@H](OC(C)=O)C[C@H]2[C@@H]3CCC4=CC(=O)C=C[C@]4(C)[C@@]3(F)[C@@H](O)C[C@@]21C,-3.43% [at 42.5 µM] (inactive)
5,CCCCC[Si](OCC)(OCC)OCC,4.38% (inactive)
6,CCC1Nc2cc(Cl)c(S(N)(=O)=O)cc2S(=O)(=O)N1 (stereo not given),2.8% [at 42.5 µM] (inactive)
7,CC(=O)OC(C)c1ccccc1 (stereo not given),10.4% (inactive)
8,CCCCC(CC)COC(=O)c1ccccc1 (stereo not given),0.292% (inactive)
9,OCCCCCCCl,7.2% (inactive)
10,O=CN1CCOCC1,10.6% (inactive)
11,Cc1cccc(NC(=S)N(C)C)c1,-26.7% (inactive)
12,C[C@H]1O[C@H](O[C@H]2[C@H](O)[C@@H](O)[C@@H](O[C@H]3[C@H](O)[C@@H](O)[C@H](O)O[C@@H]3CO)O[C@@H]2CO)[C@H](O)[C@@H](O)[C@@H]1N[C@H]1C=C(CO)[C@@H](O)[C@H](O)[C@H]1O,2% [at 42.5 µM] (inactive)
13,CCCCCCCCCCCCCCCCCCN(C)C,3.18% [at 42.5 µM] (inactive)
14,O=[Si]=O,2.69% (inactive)
15,CCCCC(CC)CNC(=O)CC(C)OC(=O)CCC(=O)O (stereo not given),-10.1% [at 42.5 µM] (inactive)
16,O=C(O)c1c(Cl)ccc(Cl)c1Cl,2.01% (inactive)
17,COc1ccc(NS(=O)(=O)c2ccc(N)cc2)nn1,-0.191% [at 42.5 µM] (inactive)
18,C[C@H](CCC(=O)NCC(=O)O)[C@H]1CC[C@H]2[C@@H]3[C@H](O)C[C@@H]4C[C@H](O)CC[C@]4(C)[C@H]3C[C@H](O)[C@]12C,6.85% (inactive)
19,CC(C)(C)NCCO,-2.04% (inactive)
20,CC(=O)/C=C/c1ccco1,-2.13% (inactive)
